Laboratory results published in PubChem BioAssay (Tox21).
A number with no mark means an inactive call. Records with an inconclusive call do not appear. Where a call stands in place of a potency, no number is given. Calls of active or inactive are those of the source. Calls follow the shape of the dose curve; as a rule, active = well fitted curve in the direction sought with a large enough effect in the repeat runs; inconclusive = weak or mixed curves; inactive = no such curve, though single readings can be large; an effect the other way counts as inactive or inconclusive.

Columns and labels:
[1] = qHTS RealTime-Glo MT Cell Viability Assay in HEK293 cells - 40 hour (AID 1224874); settings: RealTime-Glo luminescence; max response: hits give low values; also: nearly all actives have a fitted effect of over 50% in size
How it was run: (§1)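 600 HEK293 cells per well, dispensed already mixed with RealTime-Glo MT reagents. Compound dosing came 5 h later. The same wells were read for luminescence at 0, 8, 16, 24, 32 and 40 h of exposure at 37 C.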

[2] = A CellTox Green Cytotoxicity Assay to monitor cytotoxicity in HEK293 cells - 24 hour (AID 1224875); also: series mostly up to about 77 µM; nearly all actives have a fitted effect of over 45% in size
How it was run: (§2)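 Dead-cell fluorescence measured kinetically: asymmetric cyanine dye, HEK293, 600 cells/well, 5 h settle, 23 nL cpd/DMSO, 37 C, reads 0–40 h every 8 h.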

[3] = A CellTox Green Cytotoxicity Assay to monitor cytotoxicity in HepG2 cells - 16 hour (AID 1224876); also: nearly all actives have a fitted effect of over 45% in size
How it was run: (§3)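 First, HepG2 cells (600/well) mixed with reagent were plated; second, after 5 h at 37 C they received compounds via pintool; third, fluorescence was measured at 0 h through 40 h at 8 h intervals.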

[4] = qHTS RealTime-Glo MT Cell Viability Assay in HepG2 cells - 32 hour (AID 1224877); also: nearly all actives have a fitted effect of over 55% in size; also: potency is read from the fitted curve at half-maximal effect
How it was run: (§4)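 Luminescence read-out: viable HepG2 cells reduce a prosubstrate to a NanoLuc substrate, giving a signal proportional to live cell number. Reads taken at 0, 8, 16, 24, 32 and 40 h of compound exposure at 37 C.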

[5] = A CellTox Green Cytotoxicity Assay to monitor cytotoxicity in HepG2 cells - 24 hour (AID 1224878); also: nearly all actives have a fitted effect of over 45% in size
How it was run: as §3

[6] = A CellTox Green Cytotoxicity Assay to monitor cytotoxicity in HepG2 cells - 40 hour (AID 1224879); also: nearly all actives have a fitted effect of over 40% in size
How it was run: as §3

[7] = qHTS RealTime-Glo MT Cell Viability Assay in HEK293 cells - 0 hour (AID 1224880); also: top concentration of the series differs between compounds; nearly all actives have a fitted effect of over 45% in size
How it was run: as §1

[8] = A CellTox Green Cytotoxicity Assay to monitor cytotoxicity in HEK293 cells - 32 hour (AID 1224881); also: nearly all actives have a fitted effect of over 40% in size
How it was run: as §2

[9] = A CellTox Green Cytotoxicity Assay to monitor cytotoxicity in HepG2 cells - 0 hour (AID 1224882); also: nearly all actives have a fitted effect of over 35% in size
How it was run: as §3

[10] = A CellTox Green Cytotoxicity Assay to monitor cytotoxicity in HepG2 cells - 32 hour (AID 1224883); also: nearly all actives have a fitted effect of over 50% in size
How it was run: as §3

[11] = A CellTox Green Cytotoxicity Assay to monitor cytotoxicity in HEK293 cells - 8 hour (AID 1224884); also: nearly all actives have a fitted effect of over 35% in size
How it was run: as §2

[12] = qHTS RealTime-Glo MT Cell Viability Assay in HepG2 cells - 16 hour (AID 1224885); also: nearly all actives have a fitted effect of over 50% in size
How it was run: as §4

[13] = qHTS RealTime-Glo MT Cell Viability Assay in HEK293 cells - 24 hour (AID 1224886); also: top concentration of the series differs between compounds; nearly all actives have a fitted effect of over 50% in size
How it was run: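 Nonlytic real-time viability readout: viable cells convert prosubstrate to NanoLuc substrate, giving luminescence proportional to live cell number. HEK293, 600 cells/well, compound added after 5 h, continuous culture at 37 C.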

[14] = qHTS RealTime-Glo MT Cell Viability Assay in HEK293 cells - 8 hour (AID 1224887)
How it was run: as §1

[15] = A CellTox Green Cytotoxicity Assay to monitor cytotoxicity in HEK293 cells - 16 hour (AID 1224888); also: nearly all actives have a fitted effect of over 35% in size
How it was run: as §2

[16] = qHTS RealTime-Glo MT Cell Viability Assay in HepG2 cells - 0 hour (AID 1224889); also: nearly all actives have a fitted effect of over 50% in size
How it was run: as §4

[17] = A CellTox Green Cytotoxicity Assay to monitor cytotoxicity in HepG2 cells - 8 hour (AID 1224890); also: nearly all actives have a fitted effect of over 45% in size
How it was run: as §3

[18] = qHTS assay to identify small molecule antagonists of the estrogen receptor alpha (ER-alpha) signaling pathway using the BG1 cell line in the presence of 0.1 nM 17-beta-estradiol - cell viability counter screen (AID 1259241); also: nearly all actives have a fitted effect of over 40% in size
How it was run: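 Cytotoxicity counter-screen: live-cell protease activity measured by fluorescence (30 min reagent step) in the same wells. Cells were VM7Luc4E2 with endogenous ER-alpha and ERE-driven luciferase, treated 22 hr at 37C alongside 0.1 nM 17beta-estradiol final.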

[19] = qHTS assay to identify small molecule antagonists of the androgen receptor (AR) signaling pathway using the MDA cell line in the presence of 0.5 nM R1881 - cell viability counter screen (AID 1259242); also: nearly all actives have a fitted effect of over 45% in size
How it was run: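 qHTS format. MDA-kb2 (MMTV-luc, AR/GR responsive) + cpd + 0.5 nM R1881 final, 16 hr 37C/0% CO2 → CellTiter-Fluor 30 min → fluorescence intensity.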

Row | Compound | max response [1] | Potency [2] | Potency [3] | Potency [4] | Potency [5] | Potency [6] | Potency [7] | Potency [8] | Potency [9] | Potency [10] | Potency [11] | Potency [12] | Potency [13] | Potency [14] | Potency [15] | Potency [16] | Potency [17] | Potency [18] | Potency [19]
1 | CC(=O)/C=C/C1C(C)=CCCC1(C)C (stereo not drawn) | 0% | inactive | inactive | inactive | inactive | inactive | inactive | inactive | inactive | inactive | inactive | inactive | inactive | inactive | inactive | inactive | inactive | inactive | inactive
2 | CC(=O)c1ccc2c(c1)[C@H](NC(=O)c1ccc(F)cc1)[C@@H](O)C(C)(C)O2 | -0.992% | inactive | inactive | inactive | inactive | inactive | inactive | inactive | inactive | inactive | inactive | inactive | inactive | inactive | inactive | inactive | inactive | inactive | inactive
3 | CC[C@H](C)[C@@H](C(=O)O)n1sc2ccccc2c1=O | -0.529% | inactive | inactive | 49 µM (active) | inactive | inactive | inactive | inactive | inactive | inactive | inactive | inactive | inactive | inactive | inactive | inactive | inactive | inactive | inactive
4 | N#Cc1c(F)cccc1F | -15.1% | inactive | inactive | inactive | inactive | inactive | inactive | inactive | inactive | inactive | inactive | inactive | inactive | inactive | inactive | inactive | inactive | inactive | inactive
5 | O=C(CC(=O)c1ccccc1)c1ccccc1 | -4.39% | inactive | inactive | inactive | inactive | inactive | inactive | inactive | inactive | inactive | inactive | inactive | inactive | inactive | inactive | inactive | inactive | inactive | inactive
6 | CC1=CC(=O)/C(=C(/C)O)C(=O)O1 | 16.6% | inactive | inactive | inactive | inactive | inactive | inactive | inactive | inactive | inactive | inactive | inactive | inactive | inactive | inactive | inactive | inactive | inactive | inactive
7 | CCCCCCCCCCCCC(=O)O | 0.0822% | inactive | inactive | inactive | inactive | inactive | inactive | inactive | inactive | inactive | inactive | inactive | inactive | inactive | inactive | inactive | inactive | inactive | inactive
